Test results from PubChem BioAssay (NCI).
The panel holds about 79,000 compounds, 15% with a hit somewhere; the sample as a whole holds those more often. Calls of active or inactive are those of the source. Cut-off read from the data, not from the text of the source: active = growth inhibition above about 70%; inactive = the rest.

Assays:
[1] = NCI Yeast Anticancer Drug Screen. Data for the wt1 strain (AID 149);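 note: 0% = growth of vehicle-treated wt1 cultures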; conditions: S. cerevisiae wt1 strain (SPY 50644) growth inhibition, stronger effect = higher value
Procedure, shortened: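 Vehicle-normalised growth inhibition; strain wt1; compound exposure.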

[2] = NCI Yeast Anticancer Drug Screen. Data for the rad50EPP+ strain (AID 151);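 note: 0% = growth of vehicle-treated control cultures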; conditions: S. cerevisiae rad50 mutant strain, stronger effect = higher value
Procedure, shortened: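 rad50EPP+ yeast treated with test compounds. Readout: growth vs vehicle control.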

[3] = NCI Yeast Anticancer Drug Screen. Data for the mgt1 strain (AID 153); conditions: S. cerevisiae mgt1 mutant growth inhibition, stronger effect = higher value
Procedure, shortened: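 Growth inhibition relative to vehicle controls was scored for the mgt1 yeast strain after compound exposure.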

[4] = NCI Yeast Anticancer Drug Screen. Data for the rad50 strain (AID 155);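 note: 0% = growth of vehicle-only cultures of the same strain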; conditions: S. cerevisiae rad50 strain growth inhibition, stronger effect = higher value
Procedure, shortened: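 A DNA repair-deficient yeast mutant serves as the test organism; compound-induced growth inhibition is calculated against vehicle-treated cells.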

[5] = NCI Yeast Anticancer Drug Screen. Data for the mec2-1 strain (AID 157); conditions: S. cerevisiae mec2-1 strain, stronger effect = higher value
Procedure, shortened: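 Growth inhibition is read against vehicle-treated controls after compound exposure of the mec2-1 yeast strain, which is defective in DNA damage repair or cell cycle control.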

[6] = NCI Yeast Anticancer Drug Screen. Data for the CLN2oe strain (AID 163);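 note: 0% = growth of vehicle-only control cultures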; conditions: S. cerevisiae CLN2oe strain, stronger effect = higher value
Procedure, shortened: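 Compound-treated yeast; growth vs vehicle ctrl = % inhibition. Genetically altered strain (cell-cycle control).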

[7] = NCI Yeast Anticancer Drug Screen. Data for the cln2 rad14 strain (AID 165);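 note: 0% = growth equal to vehicle treated cultures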; conditions: S. cerevisiae cln2 rad14 strain, stronger effect = higher value
Procedure, shortened: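 Growth inhibition, relative to vehicle-treated controls, is the read-out. The test organism is a yeast strain with defined genetic alterations, cln2 rad14.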

[8] = NCI Yeast Anticancer Drug Screen. Data for the bub3 strain (AID 167); conditions: S. cerevisiae bub3 mutant strain, stronger effect = higher value
Procedure, shortened: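 Inhibition values come from growth of compound-treated mutant yeast normalised to vehicle-treated controls.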

[9] = NCI Yeast Anticancer Drug Screen. Data for the wt2 strain (AID 169);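 note: 0% = growth of vehicle-treated yeast cultures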; conditions: S. cerevisiae wt2 strain growth inhibition, stronger effect = higher value
Procedure, shortened: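 Compound exposure of yeast; growth compared with vehicle controls; inhibition reported.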

[10] = NCI Yeast Anticancer Drug Screen. Data for the mlh1 strain (AID 171);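 note: 0% = growth of vehicle-treated control cultures of the same strain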; conditions: S. cerevisiae mlh1 strain growth inhibition, stronger effect = higher value
Procedure, shortened: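 Compounds are applied to a genetically altered yeast strain, and its growth is compared with that of vehicle-treated cultures to give percent inhibition.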

[11] = NCI Yeast Anticancer Drug Screen. Data for the sgs1 strain (AID 173);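 note: 0% = growth of vehicle-only control cultures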; conditions: S. cerevisiae sgs1 mutant, stronger effect = higher value
Procedure, shortened: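 Compounds applied to genetically altered yeast; growth compared with vehicle-treated cultures to give % inhibition.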

[12] = NCI Yeast Anticancer Drug Screen. Data for the mlh1 rad18 strain (AID 175); conditions: S. cerevisiae mlh1 rad18 strain growth inhibition, stronger effect = higher value
Procedure, shortened: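 Cells of a genetically altered yeast strain, deficient in DNA damage repair, were treated with compound. Their growth was then compared with that of vehicle-treated cultures to give inhibition.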

[13] = NCI Yeast Anticancer Drug Screen. Data for the rad18 strain (AID 177); conditions: S. cerevisiae rad18 mutant growth inhibition, stronger effect = higher value
Procedure, shortened: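 Compounds are applied to a repair-deficient yeast strain, and growth is compared with that of vehicle-treated cultures to give percent inhibition.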

[14] = at 5.0 µM (retest, dose inferred, filed as 0.5)
[15] = at 50.0 µM (retest, dose inferred, filed as 5.0)

Measured: growth inhibition

CCOP(=O)(OCC)/C(C#N)=C/c1ccc(-c2ccc(F)cc2F)o1
inactive: [1]; at 1.2 µM -2% | [1]; at 3.7 µM -2% | [1]; at 11.0 µM -2% | [1]; at 33.0 µM -4% | [1]; at 100.0 µM -1% | [2]; at 1.2 µM 0% | [2]; at 3.7 µM 1% | [2]; at 11.0 µM 3% | [2]; at 33.0 µM 0% | [2]; at 100.0 µM 5% | [3]; at 1.2 µM -5% | [3]; at 3.7 µM -4% | [3]; at 11.0 µM 0% | [3]; at 33.0 µM -10% | [3]; at 100.0 µM 0% | [4]; at 1.2 µM 2% | [4]; at 3.7 µM 2% | [4]; at 11.0 µM -9% | [4]; at 33.0 µM 3% | [4]; at 50.0 µM 39.8% | [4]; at 100.0 µM 5% | [5]; at 1.2 µM 2% | [5]; at 3.7 µM -4% | [5]; [14] 19% | [5]; at 11.0 µM -4% | [5]; at 33.0 µM -6% | [5]; at 100.0 µM -1% | [6]; at 1.2 µM -1% | [6]; at 3.7 µM 1% | [6]; at 11.0 µM -6% | [6]; at 33.0 µM -7% | [6]; at 100.0 µM -1% | [7]; [14] 16% | [7]; at 50.0 µM 60.6% | [8]; at 1.2 µM -7% | [8]; at 3.7 µM -1% | [8]; [14] 26% | [8]; at 11.0 µM 4% | [8]; at 33.0 µM -3% | [8]; at 100.0 µM -2% | [9]; at 1.2 µM -2% | [9]; at 3.7 µM 0% | [9]; at 11.0 µM -1% | [9]; at 33.0 µM 1% | [9]; at 100.0 µM 1% | [10]; at 1.2 µM -1% | [10]; at 3.7 µM -7% | [10]; at 11.0 µM 3% | [10]; at 33.0 µM 0% | [10]; at 100.0 µM -1% | [11]; at 1.2 µM -2% | [11]; at 3.7 µM -4% | [11]; at 11.0 µM -3% | [11]; at 33.0 µM -4% | [11]; at 100.0 µM -1% | [12]; [14] 60% | [12]; at 50.0 µM 41.4% | [13]; at 1.2 µM -3% | [13]; at 3.7 µM -2% | [13]; at 11.0 µM -2% | [13]; at 33.0 µM -19% | [13]; at 100.0 µM 2%
active: [4]; [14] 75% | [4]; [15] 99% | [5]; [15] 99% | [5]; at 50.0 µM 70.8% | [7]; [15] 99% | [8]; [15] 99% | [8]; at 50.0 µM 74.8% | [12]; [15] 99%
